In PubChem BioAssay (NCATS):
Records with an inconclusive call do not appear. Calls of active or inactive are those of the source. Calls follow the shape of the dose curve; as a rule, active = well fitted curve in the direction sought with a large enough effect; inconclusive = small, poorly fitted or top-dose-only effect, or another doubt; inactive = no such curve, though single readings can be large; an effect the other way counts as inactive or inconclusive.

Legend:
[1] = Cellular Toxicity (caspase-3) H-4-II-E (AID 663); details: H-4-II-E rat hepatoma, scaled: DMSO 0%, 100 µM tamoxifen 100%; series mostly up to 92.2 µM;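 also: cells exposed to compound for 16 hr before readout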
Method in brief: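 Luminescence from caspase-cleaved aminoluciferin substrate, read 20 min after reagent addition, reports caspase 3/7 activation in rat H-4-II-E cells after 16 hr compound exposure. Normalized to DMSO (basal) and 100 uM tamoxifen (100%); AC50 from Hill fits.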

[2] = Cellular Toxicity (caspase-3) Hek293 (AID 664); details: HEK293 caspase-3 activation, DMSO = 0%, 100 µM tamoxifen = 100%; series mostly up to 92.2 µM;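 also: cells exposed to compound for 16 h at 37 °C before readout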
Method in brief: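 HEK293 cells in complete medium treated 16 h at 37 °C, then Caspase-Glo 3/7 luminescence read after 20 min at room temperature. Normalized to DMSO and 100 uM tamoxifen; AC50 from Hill fit of concentration-response.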

[3] = Cellular Toxicity (caspase-3) NIH 3T3 (AID 666); details: NIH 3T3 caspase-3 activation, apoptosis/toxicity, 0% DMSO, 100% is 100 µM tamoxifen; series mostly up to 92.2 µM;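 also: 0% = DMSO basal and 100% = 100 µM tamoxifen stimulation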
Method in brief: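 Mouse NIH 3T3 fibroblasts (1000/well) treated 16 h at 37 C; caspase-3/7 activity measured by Caspase-Glo 3/7 luminescence after 20 min. Normalized to DMSO and 100 uM tamoxifen; AC50 from Hill fits.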

[4] = Cellular Toxicity (caspase-3) Renal Proximal Tubule (AID 667); details: renal proximal tubule cells; at 91.7 µM (top of the series), primary cells freshly taken from rat, solvent-only wells 0%, staurosporine 100% unless noted;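 also: cells exposed to compound for 16 hours at 37 °C before detection; 0% = DMSO basal and 100% = 10 µM staurosporine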
Method in brief: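 In qHTS format, rat primary proximal tubule cells seeded at 1000 per well are exposed to compounds for 16 hours at 37 °C. An increase in Caspase-Glo 3/7 luminescence indicates caspase activation.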

[5] = molecular target: Cytochrome P450 3A4 (Homo sapiens) (UniProt P08684); experiment: qHTS Assay for Inhibitors and Substrates of Cytochrome P450 3A4 (AID 884); details: recombinant CYP3A4, Luciferin-PPXE luminescence; series mostly up to 57.1 µM; also: % is scaled to controls: 0 for no effect and ±100 for the full control effect; nearly all actives have a fitted effect of over 50% in size
Method in brief: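 20 nM human CYP3A4 with 25 uM Luciferin-PPXE (at KM) in 200 mM KPO4, preincubated 10 min with compound; NADPH regeneration started a 60 min RT reaction. Luciferin detected by luminescence, normalized to 57 uM ketoconazole as full inhibition.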

[6] = Cell Viability - LYMP2-001 (AID 921); details: LYMP2-001 lymphoblastoid cell viability; series mostly up to 92.2 µM;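 also: 0% = DMSO only and full inhibition = tetraoctylammonium bromide control wells; nearly all actives have a fitted effect of over 70% in size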
Method in brief: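 qHTS, 1536-well; lymphoblastoid cells, 24 hr compound, 37 C; ATP by CellTiter-Glo, 30 min RT; luminescence; Hill-fit AC50.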

[7] = MultiTox-Fluor Cytotoxicity Assay - LYMP1-001 - Dead Cells (AID 946); details: LYMP1-001 lymphoblastoid cells, dead-cell protease fluorescence; series mostly up to 92.2 µM
Method in brief: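 Cytotoxicity as increased dead-cell protease fluorescence (bis-AAF-R110, 485/520 nm), read 60 min after MultiTox-Fluor reagent. Human lymphoblastoid line exposed 16 h; Hill-fitted AC50, with DMSO as 0% and 15 uM tetraoctylammonium bromide as 100%.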

[8] = Cell Viability - LYMP1-002 - Assay at 16 hr (AID 948); details: LYMP1-002 lymphoblastoid cell viability; series mostly up to 92.2 µM;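 also: 0% = DMSO alone and full effect = 92 µM tetraoctylammonium bromide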
Method in brief: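 Acute cytotoxicity is scored as a concentration-dependent fall in intracellular ATP in a human lymphoblastoid line (LYMP1-002) after 16 hr compound exposure at 37 C, measured by luciferase luminescence.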

[9] = MultiTox-Fluor Cytotoxicity Assay - LYMP1-002 - Live Cells (AID 955); details: LYMP1-002 lymphoblastoid live-cell protease fluorescence viability; series mostly up to 46.1 µM; also: % is scaled to controls: 0 for no effect and ±100 for the full control effect
Method in brief: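 Human lymphoblastoid LYMP1-002 cells, 2500/well, treated 16 h at 37 C in complete medium. Live-cell protease activity via GF-AFC fluorescence (Ex/Em 405/510) after 60 min reagent incubation; AC50 from Hill fits.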

[10] = MultiTox-Fluor Cytotoxicity Assay - LYMP1-002 - Dead Cells (AID 960); details: LYMP1-002 lymphoblastoid cells, dead-cell protease fluorescence; series mostly up to 46.1 µM; also: nearly all actives have a fitted effect of over 60% in size
Method in brief: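 Human lymphoblastoid LYMP1-002 cells, 2500/well, treated 16 h at 37 C; dead-cell protease cleavage of bis-AAF-R110 read by fluorescence (485/520); normalized to DMSO and 15 uM tetraoctylammonium bromide; AC50 from Hill fit.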

[11] = MultiTox-Fluor Cytotoxicity Assay - LYMP1-003 - Dead Cells (AID 961); details: LYMP1-003 lymphoblastoid cells, dead-cell protease fluorescence; series mostly up to 92.2 µM; also: nearly all actives have a fitted effect of over 70% in size
Method in brief: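 Dead-cell protease release, detected as bis-AAF-R110 fluorescence at 485/520 nm, was measured in LYMP1-003 cells after 16 h compound treatment at 37 C. AC50 values came from Hill-modeled qHTS curves normalized to DMSO (0%) and 15 uM tetraoctylammonium bromide (100%).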

[12] = MultiTox-Fluor Cytotoxicity Assay - LYMP1-003 - Live Cells (AID 962); details: LYMP1-003 lymphoblastoid cells, MultiTox-Fluor live-cell protease fluorescence; series mostly up to 92.2 µM;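 also: 0% = DMSO only and full loss = 92 µM tetraoctylammonium bromide; cytotoxic hits lower the live-cell protease signal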
Method in brief: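 LYMP1-003 lymphoblastoid cells, 2500/well in complete medium, treated 16 h at 37 C; live-cell protease cleavage of GF-AFC read by fluorescence (Ex/Em 405/510) after 60 min reagent; AC50 from Hill fits of concentration-response.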

[13] = Cell Viability - LYMP1-003 - Assay at 24 hr (AID 963); details: LYMP1-003 lymphoblastoid cell viability; series mostly up to 92.2 µM;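 also: plate controls were DMSO only for no effect and tetraoctylammonium bromide positive control for full effect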
Method in brief: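 Human lymphoblastoid LYMP1-003 cells, 2500/well, treated 24 h at 37 C in complete medium. Viability read as intracellular ATP by CellTiter-Glo luminescence after 30 min at room temperature; AC50 from Hill-equation fits of qHTS concentration-response.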

[14] = Cell Viability - LYMP2-003 (AID 965); details: LYMP2-003 lymphoblastoid cell viability; series mostly up to 92.2 µM;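 also: cells exposed to compounds for 24 h before reading; 0% = DMSO only and full effect = 92 µM tetraoctylammonium bromide; nearly all actives have a fitted effect of over 50% in size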
Method in brief: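 Acute cytotoxicity is scored as a concentration-dependent drop in intracellular ATP, measured by luciferase luminescence in human lymphoblastoid cells treated for 24 hours at 37 C. AC50 values derive from Hill-equation modelling.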

[15] = Cell Viability - LYMP2-004 (AID 966); details: LYMP2-004 lymphoblastoid cell viability, qHTS; series mostly up to 92.2 µM;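 also: plate controls were DMSO only for no effect and tetraoctylammonium bromide control for full effect; nearly all actives have a fitted effect of over 65% in size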
Method in brief: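 Lymphoblastoid LYMP2-004 cells, 2500 per well, were preincubated for 5 hr and then treated with compound for 24 h at 37 C in complete medium. Viability was read as cellular ATP by CellTiter-Glo luminescence, and AC50 values were taken from Hill fits to concentration-response data.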

[16] = Cell Viability - LYMP2-005 (AID 967); details: LYMP2-005 lymphoblastoid cell viability; series mostly up to 92.2 µM;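 also: plate controls were DMSO only for no effect and 92 µM tetraoctylammonium bromide control for full effect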
Method in brief: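 qHTS viability screen in LYMP2-005 cells: 24 h at 37 C with compound, ATP luminescence via CellTiter-Glo, AC50 from Hill curves.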

[17] = Cell Viability - LYMP2-011 (AID 969); details: LYMP2-011 lymphoblastoid cells viability; series mostly up to 92.2 µM;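 also: cells exposed to compound for 24 hours; 0% = DMSO only and full inhibition = 92 µM tetraoctylammonium bromide; nearly all actives have a fitted effect of over 60% in size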
Method in brief: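 2500 cells/well in complete medium, compound-treated 24 h at 37 C. Viability read as intracellular ATP by CellTiter-Glo luminescence after 30 min at room temperature. AC50 from Hill fits of qHTS concentration-response data.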

[18] = Cell Viability - LYMP2-013 (AID 970); details: LYMP2-013 lymphoblastoid cells viability; series mostly up to 92.2 µM;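 also: 0% = DMSO only and full inhibition = tetraoctylammonium bromide control; nearly all actives have a fitted effect of over 55% in size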
Method in brief: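 Human lymphoblastoid LYMP2-013 cells, 2500/well, treated 24 h at 37 C in complete medium; viability as intracellular ATP by CellTiter-Glo luminescence after 30 min. AC50 from Hill fits of qHTS concentration-response.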

[19] = Cell Viability - LYMP2-015 (AID 971); details: LYMP2-015 lymphoblastoid cell viability; series mostly up to 92.2 µM;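 also: 0% = DMSO only and full effect = 92 µM tetraoctylammonium bromide; nearly all actives have a fitted effect of over 55% in size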
Method in brief: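 LYMP2-015 human lymphoblastoid cells (2500/well) in complete medium, compound-treated 24 h at 37 C; viability read as cellular ATP by CellTiter-Glo luminescence after 30 min at room temperature. AC50 from Hill-equation fits of qHTS concentration-response data.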

[20] = Cell Viability - LYMP2-019 (AID 973); details: LYMP2-019 lymphoblastoid cell line viability; series mostly up to 92.2 µM;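 also: 0% = DMSO alone and full effect = 92 µM tetraoctylammonium bromide; nearly all actives have a fitted effect of over 55% in size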
Method in brief: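 Human lymphoblastoid LYMP2-019 cells (2500/well) preincubated 5 h at 37 C, then treated 24 h at 37 C in complete medium. Viability by CellTiter-Glo ATP luminescence after 30 min at room temperature; AC50 from Hill fits.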

[21] = Cell Viability - LYMP2-021 (AID 974); details: LYMP2-021 lymphoblastoid cells viability; series mostly up to 92.2 µM;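 also: compound exposure lasts 24 hours at 37 °C; % is scaled to controls: 0 for no effect and ±100 for the full control effect; nearly all actives have a fitted effect of over 55% in size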
Method in brief: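 Human lymphoblastoid LYMP2-021 cells, 2500/well in complete medium, treated 24 hours at 37 C. Intracellular ATP by CellTiter-Glo luminescence (30 min, RT); AC50 from Hill fits of concentration-response.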

[22] = Cell Viability - LYMP2-023 (AID 975); details: LYMP2-023 lymphoblastoid cell viability; series mostly up to 92.2 µM
Method in brief: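 LYMP2-023 human lymphoblastoid cells, 2500/well, preincubated 5 hr at 37 C, then compound-treated 24 hr at 37 C in complete medium. CellTiter-Glo luminescence (ATP) after 30 min at room temperature; AC50 from Hill-equation fits; tetraoctylammonium bromide positive control.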

Chain of Cytochrome P450 3A4 (Homo sapiens) (P08684 whole entry, looked up): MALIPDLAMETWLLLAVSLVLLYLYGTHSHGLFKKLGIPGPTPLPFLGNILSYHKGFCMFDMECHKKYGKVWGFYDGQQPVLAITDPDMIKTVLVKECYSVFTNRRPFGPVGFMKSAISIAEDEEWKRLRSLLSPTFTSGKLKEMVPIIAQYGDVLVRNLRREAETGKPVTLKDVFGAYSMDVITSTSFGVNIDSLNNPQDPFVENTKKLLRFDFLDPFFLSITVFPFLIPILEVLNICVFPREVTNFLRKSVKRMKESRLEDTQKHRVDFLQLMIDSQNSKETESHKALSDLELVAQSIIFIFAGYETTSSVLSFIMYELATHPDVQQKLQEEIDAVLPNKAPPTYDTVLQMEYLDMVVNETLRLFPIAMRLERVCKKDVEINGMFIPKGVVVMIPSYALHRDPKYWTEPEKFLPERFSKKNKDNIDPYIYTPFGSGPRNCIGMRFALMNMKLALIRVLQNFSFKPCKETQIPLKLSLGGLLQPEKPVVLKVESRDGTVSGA

O=NN(CCO)CCO
inactive: outcome [1] | outcome [2] | outcome [3] | caspase-3 activation [4] 4.45% | Potency [5] | Potency [6] | Potency [7] | Potency [8] | outcome [9] | Potency [10] | Potency [11] | Potency [12] | Potency [13] | Potency [14] | Potency [15] | Potency [16] | Potency [17] | Potency [18] | Potency [19] | Potency [20] | Potency [21] | Potency [22]
